Assay results taken from PubChem BioAssay (NCI).
About 83,000 compounds went through this panel and 20% of them were active in at least one assay; those are over-represented in the sample as a whole.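 The test compound was applied at a single concentration to cells in 96-well plates for 48 hours, and percent growth was recorded.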 Activity calls are given as the source filed them. Rule for the calls: active = growth percent below 10; inactive = the rest.

Experiments:
Assay in all cases: NCI-60 one-dose screen, 48 h (100 = growth as untreated, 0 = no growth, -100 = all killed)
Conditions in all cases: 10 µM unless noted
[1] = system: RPMI-8226 leukemia
[2] = system: OVCAR-8 ovarian
[3] = system: OVCAR-5 ovarian
[4] = system: OVCAR-4 ovarian
[5] = system: SK-OV-3 ovarian
[6] = system: IGROV1 ovarian
[7] = system: OVCAR-3 ovarian
[8] = system: HS 578T breast
[9] = system: NCI/ADR-RES ovarian
[10] = system: SR leukemia

Measured: growth

O=C1NC(=S)NC(=O)C1CC(=O)n1c(-c2ccccc2)nc2ccccc21
inactive: [1] 108% | [2] 95.3% | [3] 99.5% | [4] 98.1% | [5] 90.4% | [6] 84.2% | [7] 103% | [8] 98.9% | [9] 104%

COc1ccc(Nc2nc(SC)nc(-c3cccc([N+](=O)[O-])c3)c2C#N)cc1
inactive: [1] 98.4% | [2] 39.4% | [3] 76.5% | [5] 46.4% | [6] 72.3% | [7] 74.5% | [8] 42.1% | [9] 57.9%
active: [4] 2.52%

COc1cc(/C=C/C(=O)c2c(C)oc3nc[nH]c(=O)c23)cc(OC)c1OC
inactive: [1] 61.9% | [2] 79.5% | [3] 96.5% | [4] 74.9% | [5] 98.7% | [6] 75.4% | [7] 77.8% | [8] 84.3% | [9] 82.1%

COc1ccc(Nc2cc(C)nc(N3CCN(c4ccnc5cc(Cl)ccc45)CC3)n2)cc1
inactive: [3] 73.4% | [4] 36.6% | [5] 51% | [8] 71.1%
active: [10] -4.15% | [6] -11% | [7] 6.63%

C=C(C)[C@@H]1CC[C@]2(C(=O)OC)CC[C@]3(C)[C@H](CC[C@@H]4[C@@]5(C)C/C(=C/c6cccc(I)c6)C(=O)C(C)(C)[C@@H]5CC[C@]43C)[C@@H]12
inactive: [1] 95.7% | [2] 101% | [3] 98.7% | [4] 107% | [5] 93.9% | [6] 103% | [7] 119% | [8] 88% | [9] 94.1%

O=C(O)c1ccc(N=CC(=O)c2ccc(-c3ccccc3)cc2)cc1
inactive: [1] 90.3% | [2] 98.7% | [3] 92.6% | [4] 101% | [5] 110% | [6] 102% | [7] 119% | [8] 88.9% | [9] 94.9%

Cc1ccc(OC(=O)c2ccc(Cl)cc2)cc1
inactive: [1] 92.4% | [2] 96.7% | [3] 97% | [4] 79.8% | [5] 116% | [6] 116% | [7] 99.9% | [8] 110% | [9] 107%

COc1ccc(-c2cc(NC(=O)Nc3ccc4ncsc4c3)no2)cc1
inactive: [1] 92.6% | [2] 102% | [3] 98.6% | [4] 96.2% | [5] 118% | [6] 107% | [7] 114% | [8] 93.3% | [9] 106%

CC1=CC(=NN=c2cc(C)n([O-])c(C)c2)C=C(C)[N+]1=O
inactive: [1] 67.4% | [2] 86.2% | [3] 110% | [4] 78% | [5] 111% | [6] 89.2% | [7] 110% | [8] 98.8% | [9] 111%

Cc1nc2c3c(-c4ccccc4)c(-c4ccccc4)oc3ncn2n1
inactive: [1] 92.7% | [2] 97.3% | [3] 95.4% | [4] 83% | [5] 93% | [6] 94.7% | [7] 111% | [8] 95.8% | [9] 94.1%

COc1cccc(Nc2nc(SC)nc(-c3cccc([N+](=O)[O-])c3)c2C#N)c1
active: [4] -1.38%
inactive: [1] 95% | [2] 36.4% | [3] 81.6% | [5] 31.3% | [6] 74.7% | [7] 51.8% | [8] 45% | [9] 70.2%

O=S(=O)(Nc1ccc(Br)c(Cl)c1)c1ccc(-c2cnc(C3CC3)o2)cc1
inactive: [1] 20.5% | [2] 20.4% | [3] 29.4% | [4] 46.3% | [5] 36.3% | [6] 26.8%
active: [7] -19.6% | [8] 10% | [9] -15.2%

CSc1nc(-c2cccc(NC(=O)CCl)c2)c(C#N)c(=O)n1C
active: [1] -18.3% | [6] -64.5% | [7] 8.91%
inactive: [2] 72.6% | [3] 26.7% | [4] 12.5% | [5] 109% | [8] 88.1% | [9] 75.8%

COc1cc2nc(N3CCCC3)nc(NCCc3ccccc3)c2cc1OC
active: [1] -21.8% | [4] -2.44%
inactive: [2] 65.6% | [3] 39.5% | [5] 84.7% | [6] 70.3% | [7] 82.5% | [8] 98.4% | [9] 61.8%

CCCCCCCCCCCCC[N+](C)(C)Cc1ccccc1
inactive: [3] 24.9% | [9] 90.2%
active: [1] -50.9% | [2] -30.5% | [4] 8.67% | [5] 4.31% | [6] -49.9% | [7] -61.1% | [8] -31.4%

CC1=NN(c2nc(-c3ccc(Cl)cc3)c(C#N)c(N3CCOCC3)n2)C(=O)C1
inactive: [1] 57.1% | [2] 99.3% | [3] 97.3% | [4] 51.5% | [5] 86.6% | [6] 81% | [7] 50.2% | [8] 54.6% | [9] 96.1%

CCCSc1ccc2nc(NC(=O)OC)[nH]c2c1
active: [5] 6.85% | [7] -32.1% | [9] -8.18%
inactive: [1] 14.4% | [2] 17.1% | [3] 34.2% | [4] 48.9% | [6] 45.3% | [8] 21.2%

O=C1CC(=NCC(=O)n2c(-c3ccccc3)nc3ccccc32)NN1
inactive: [1] 104% | [2] 102% | [3] 99.9% | [4] 97.5% | [5] 84.8% | [6] 77.2% | [7] 103% | [8] 103% | [9] 99.5%

O=C(N=Nc1c(O)[nH]c2ccccc12)c1cc(-c2ccccc2)on1
inactive: [1] 112% | [2] 102% | [3] 99.8% | [4] 104% | [5] 116% | [6] 104% | [7] 111% | [8] 96.7% | [9] 105%

Cc1nc(/N=C(\N)NC(=O)Nc2cccc([N+](=O)[O-])c2)sc1C
inactive: [1] 74.3% | [2] 100% | [3] 91.5% | [4] 88.6% | [5] 101% | [6] 76.1% | [7] 95.9% | [8] 74.5% | [9] 46.2%

COc1ccc(-c2nc3ccc(-c4nc5ccc(N6CCN(c7ccc(F)cc7)CC6)cc5[nH]4)cc3[nH]2)cc1OC
inactive: [2] 62.6% | [3] 96.1% | [4] 80.5% | [5] 80.6% | [6] 72.8% | [7] 90.4% | [8] 74.8% | [9] 81.3%
active: [1] 4.42%

O=C(COc1cccc(/C=C2\COc3ccc(Cl)cc3C2=O)c1)c1ccc(Cl)cc1
active: [1] -11.4%
inactive: [2] 91.7% | [3] 81.1% | [4] 90.5% | [5] 99% | [6] 38.3% | [7] 87.4% | [8] 72.3% | [9] 84%

Cn1c(=O)c2c(nc3n(-c4ccc(Cl)cc4Cl)c(Sc4nc(-c5ccccc5)c(C#N)c(=O)[nH]4)cn23)n(C)c1=O
active: [4] -33.1% | [7] -15.5%
inactive: [1] 59.3% | [2] 34.2% | [3] 29.3% | [5] 39.7% | [6] 55.6% | [8] 11.5% | [9] 43.9%

O=C(/C=C/c1cccc([N+](=O)[O-])c1)c1ccc(O)c(CN2CCN(c3cc4c(cc3F)c(=O)c(C(=O)O)cn4C3CC3)CC2)c1
inactive: [2] 27.4% | [3] 12.4% | [4] 37.4% | [5] 72.9% | [6] 28.8% | [8] 51.9% | [9] 10.7%
active: [1] -25.6% | [7] 7.92%

CC(C)c1c(C(=O)c2ccccc2)c(-c2ccccc2)c(-c2ccc(F)cc2)n1CC[C@@H](O)C[C@@H](O)CC(=O)O
inactive: [1] 67.1% | [2] 49.6% | [3] 88.2% | [4] 87.5% | [5] 84.5% | [6] 39.5% | [7] 83.9% | [8] 17.1% | [9] 48.9%

N#C/C(=C\c1ccc(-c2cc(C(F)(F)F)ccc2Cl)o1)c1nc(-c2ccco2)cs1
inactive: [1] 101% | [2] 103% | [3] 98.9% | [4] 85.1% | [5] 100% | [6] 104% | [7] 113% | [8] 103% | [9] 106%

CC[C@@H]1O[C@H](O[C@@H](c2cnc[nH]2)[C@H](NC(=O)c2nc([C@H](CC(N)=O)NC[C@@H](N)C(N)=O)nc(N)c2C)C(=O)N[C@H](C)[C@H](O)[C@H](C)C(=O)N[C@@H](C(=O)NCCc2nc(-c3nc(C(=O)NCCCCN=C(N)N)cs3)cs2)[C@@H](C)O)[C@H](O[C@@H]2O[C@H](CO)[C@H](O)[C@H](OC(N)=O)[C@@H]2O)[C@H](C)[C@@H]1C
inactive: [1] 73% | [2] 47.2% | [3] 59.5% | [4] 85.6% | [5] 41.8% | [6] 45.5% | [7] 60.8% | [8] 38.8% | [9] 20.1%

CCCN1CCN(c2ccc3nc(-c4ccc5nc(-c6ccc(OCC)cc6)[nH]c5c4)[nH]c3c2)CC1
active: [1] -38.8% | [2] 0.816% | [4] -34.6% | [7] -83.5%
inactive: [3] 62% | [5] 67.7% | [6] 52.1% | [8] 70.4% | [9] 41.7%
